Assay results from PubChem BioAssay (NCI).
Compounds without any hit were thinned out: in the full panel of roughly 79,000, 15% have a hit. Calls of active or inactive are those of the source. Rule as the data show it: active = growth inhibition above about 70%; inactive = the rest.

Experiment: NCI Yeast Anticancer Drug Screen. Data for the mgt1 strain (AID 153)
Settings: S. cerevisiae mgt1 mutant growth inhibition; at 100.0 µM; stronger effect = higher value
Outline: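 mgt1 yeast grown with test compound; read-out is growth inhibition versus vehicle-treated cultures.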
In the case of `CC(CN(C)C)C(=O)/C=C/c1ccc(Cl)c(Cl)c1` (configuration not stated), the growth inhibition is reported as 98% (active). With `CCCCCCNCCCNc1c2cc(OC)ccc2nc2cccc([N+](=O)[O-])c12` the growth inhibition was 98% (active). For `NC(=S)N1N=C2c3ccccc3CC[C@H]2[C@@H]1c1ccc(Cl)cc1`, the growth inhibition was 85% (active). With `C/C(=N/NC(=S)Nc1ccccc1C)c1ccccn1` the growth inhibition was -5% (inactive). With `O=C1/C(=C/c2ccc(Cl)c(Cl)c2)CNC/C1=C\c1ccc(Cl)c(Cl)c1` the growth inhibition was 94% (active). In the case of `CC(C)OP(=O)(OC(C)C)C(=NCCO)NNc1ccc([N+](=O)[O-])cc1`, the growth inhibition is reported as 74% (active). For `N#CCC(=O)N/N=C(\c1ccccc1)C(c1ccccc1)C1(O)C(=O)Nc2c(Cl)ccc(Cl)c21` (configuration not stated), the growth inhibition was 19% (inactive). In the case of `CC(C)(CN1CCCCC1)C(=O)CC(SCCS(=O)(=O)O)c1ccccc1` (configuration not stated), the growth inhibition is reported as 12% (inactive). With `COC1=CCC23C(=O)C=CC(=O)C2(C1)C(=O)c1ccccc1C3=O` (configuration not stated) the growth inhibition was 93% (active). With `CCCCN(CCCC)c1ccc(N=Nc2ccc(S(=O)(=O)O)cc2)cc1` the growth inhibition was 97% (active). For `c1ccc2nc3c(nc2c1)sc1ccccc13`, the growth inhibition was 18% (inactive). In the case of `O=C1c2ccccc2-c2ccc(N=Cc3ccccc3)cc21`, the growth inhibition is reported as 58% (inactive). With `CNC(=S)N/N=C(/C)CCC/C(C)=N/NC(=S)NC` the growth inhibition was 32% (inactive). For `Nc1ccc(/C=C/c2ccc3cccnc3c2)cc1`, the growth inhibition was 22% (inactive). In the case of `COc1ccc2c3c1OC(C)C31CC(=O)CCC1CC2` (configuration not stated), the growth inhibition is reported as -1% (inactive). In the case of `CCOC(=O)Nc1ccc(C)c(NC(=O)OCC)c1`, the growth inhibition is reported as 16% (inactive). In the case of `CCN(CC)CCNc1ccc2nc(C)n3c4ccc(OC)cc4c(=O)c1c23`, the growth inhibition is reported as 16% (inactive).
